According to ChEMBL document CHEMBL3988442, “University of Dundee, Small-Polar-MMV Screening Library” (2021):
Screen size: about 48,000 compounds; about 13,000 (27%) showed an effect of 50% or more. Some of the results follow.

test system: Wolbachia pipientis; experiment: Anti-Wolbachia Cell-Based Screen; format: functional; design: scale not given: in the data most compounds retested in dose-response had high values; conditions: 5 µM

| SMILES | Percent Effect |
| --- | --- |
| CCc1cc(N2CCCNCC2)n2nc(C)c(C)c2n1 | 3.882% |
| O=C(c1ccc(C2CCCO2)s1)N1CCOCC1 (stereo not given) | 12.38% |
| CN(Cc1cccc(F)c1)C(=O)c1ccncc1Cl | -2.45% |
| C=C(C)COc1cccc(CN(C)C(C)c2ccncn2)c1 (stereo not given) | 2.778% |
| CC(C)S(=O)(=O)N1CCCC(c2cccc(C(=O)O)c2)C1 (stereo not given) | 13.9% |
| Cc1ncc(C)c(N2CCC(CCc3ccccc3)(C(=O)O)CC2)n1 | 1.128% |
| Cc1ccsc1-c1cc(C(=O)O)cc(S(=O)(=O)NCc2ccccn2)c1 | -12.11% |
| CCCn1nnnc1CN(c1ccc(C)cc1)C(C)C | 3.327% |
| CC(=O)Nc1ccc(CN2CCc3[nH]cnc3C2c2ccc(C)o2)cc1 (stereo not given) | -0.8872% |
| Cc1cccc2nc(CN3CCC(Cn4ccnn4)CC3)cc(=O)n12 | -3.748% |
| CC(C)CNC(=O)c1ccc2nnc(C3CCN(S(C)(=O)=O)C3)n2c1 (stereo not given) | -4.952% |
| Cn1nnc2cc(C(=O)N3CCCC3Cc3ccccc3)ccc21 (stereo not given) | -4.659% |
| NCC1CCN(C2CCN(c3ccc(-c4ccco4)cc3)CC2)C1 (stereo not given) | -12.7% |
| O=C(CS(=O)(=O)Cc1ccccc1)NCc1ccccc1F | -49.77% |
| Cc1cc(NC(=O)CN(C)CC2CCCN2c2cccnn2)n(C)n1 (stereo not given) | -5.162% |
| CCOC(=O)COC1CCN(C(C)=O)CC(=O)N(C)c2ccccc21 (stereo not given) | 107.2% |
| CCc1nc(C2CCCN2Cc2nnc(Cc3ccccc3)o2)no1 (stereo not given) | 6.131% |
| CC(C)(C)c1noc(CN2CCN(C(=O)c3ccco3)CC2)n1 | -32.87% |
| CCNc1cc2c(nn1)CCN(C(=O)Cc1noc3ccccc13)C2 | 2.376% |
| CCOCCC(=O)NCc1ccnc(NC2CC2)c1 | -81.15% |
| CN(C)CCn1ccnc1C1CCN(C(=O)CCc2ccncc2)CC1 | -7.346% |
| COc1ccccc1CN1C(=O)O[C@@H]2CN(c3nc(C)cc(C)n3)C[C@@H]21 | -8.092% |
| c1ccc2[nH]c(C3CCN(Cc4nc(C5CC5)no4)CC3)cc2c1 | 8.105% |
| Cc1cnn(CC(=O)N2CCC3(CCC(=O)N(CC(C)O)C3)CC2)c1 (stereo not given) | -3.932% |

| SMILES | Percent Effect |
| --- | --- |
| O=C(NCc1cnc2n1CCN(CC1CC1)CC2)C1CCC1 | 16.9% |
| CC(C)C(=O)N1CC[C@H]2N(C)CC[C@@]2(C(=O)Nc2cccnc2)CC1.O=C(O)C(F)(F)F.O=C(O)C(F)(F)F | 118.9% |
| CCN(C)C(=O)c1cccc(C(=O)N(C)Cc2cccc(O)c2)c1 | 101.4% |
| Cc1nn(Cc2ccc(C(=O)NCCCN3CCCC3=O)o2)c(C)c1Cl | 113% |
| CCOC(C)c1noc(CN2CCNCC2)n1 (stereo not given) | -2.697% |
| CN1CCC2(COCCN(Cc3ccc4c(c3)OCO4)C2)C1.O=C(O)C(F)(F)F.O=C(O)C(F)(F)F (stereo not given) | -6.126% |
| Cc1ccc(NC(=O)CN2CCOCC2)c(F)c1 | 133.3% |
| O=C(NCc1ccccc1CN1CCC(O)CC1)Nc1cccnc1 | -0.5671% |
| CC(Oc1cc(Cl)cc(Cl)c1)C(=O)NCCC(=O)N(C)C (stereo not given) | 99.28% |
| Cn1ccc(C(=O)NCc2ccccc2CN2CCCCC2)cc1=O | 100.5% |
| CN(C)C[C@H]1OC[C@@H]2CCN(S(=O)(=O)c3cccs3)C[C@@H]21.O=C(O)C(F)(F)F | -5.421% |
| COCCNC(=O)C(C)N1CCN(C)CC1.O=C(O)C(=O)O (stereo not given) | 114.3% |
| O=C(NC1(c2nc(C3CC3)no2)CCCCC1)c1cccnc1O | -6.139% |
| CCS(=O)(=O)c1ccccc1N1CCC(NC(=O)NC2CCCC2)CC1 | -4.776% |
| COc1cccc2c1OCC(CNC(=O)CSc1nc(N)n[nH]1)C2 (stereo not given) | -2.891% |
| NCCn1cc(C(=O)NCc2ccccc2-n2cccn2)nn1 | -2.966% |
| Cc1ncc(CN2CCCC2c2ccc(C(=O)NCc3ccoc3)s2)s1 (stereo not given) | 9.292% |
| O=C(NCC(O)c1cccc(F)c1)c1cccnc1O (stereo not given) | -4.303% |
| Cc1cc(NC(=O)Cn2nc(C)c(C#N)c2N)ccc1Br | -7.247% |
| COC(=O)[C@@H]1Cc2ncn(C)c2CN1S(=O)(=O)c1ccc(Cl)cc1 | -5.674% |
| O=C(Cc1cccnc1)N1CCCC(c2cc(C(F)(F)F)[nH]n2)C1 (stereo not given) | -6.416% |
| CNc1cccc(CC2COCCN(C(=O)c3cncs3)C2)n1 (stereo not given) | 126.5% |
| Cn1cc(C2CC(=O)NC23CCN(C(=O)c2cccnc2)CC3)cn1.O=C(O)C(F)(F)F (stereo not given) | 11.55% |
| Cc1cccc(NC(=O)CCC(=O)NCC(=O)c2ccccc2F)c1 | -5.456% |

| SMILES | Percent Effect |
| --- | --- |
| Cc1cc(-c2nn(C)c(Cl)c2CN2CCN(C)C(C(=O)O)C2)no1 (stereo not given) | -9.468% |
| O=C(CS(=O)(=O)Cc1ccc(F)cc1)NC1CCCCNC1=O (stereo not given) | 104.6% |
| Cc1cc(C)c(C(=O)NC2CCN(c3ncccc3C#N)CC2)c(=O)[nH]1 | 4.704% |
| CCN1C(=O)CC(N(C)Cc2nc3ccccc3c(=O)[nH]2)C1=O (stereo not given) | -2.279% |
| CCN(C)S(=O)(=O)N1CCCC(c2cccc(C(=O)O)c2)C1 (stereo not given) | 10.58% |
| CN1CC(C(=O)NCc2cccnc2OCc2ccccc2)CC1=O (stereo not given) | 10.22% |
| O=C(C1CC1)N1CCN(Cc2ccncc2)c2ncccc2C1.O=C(O)C(F)(F)F.O=C(O)C(F)(F)F | 97.41% |
| O=C1Nc2ccccc2CC12CCCN2Cc1ccc(C(F)(F)F)cc1 (stereo not given) | 105.2% |
| CN(CCc1ccccc1)C(=O)c1cccnc1OCC(F)(F)F | 147.6% |
| CCc1nc(CC(=O)N2CCCC2Cn2cccn2)cs1 (stereo not given) | -8.177% |
| Cc1nccnc1N1C[C@H]2CN(C3CCOCC3)C[C@@]2(C(=O)O)C1 | -7.502% |
| Cc1nccn1CCCn1cncc1-c1ccc2c(c1)CCCN2C.Cl | 98.66% |
| CC(NC(=O)NCCOc1ccc(F)c(F)c1)c1nncn1C (stereo not given) | 2.072% |
| Cc1n[nH]c(C)c1CCC(=O)NC1CCCN(c2ccccc2F)C1 (stereo not given) | -4.293% |
| Cc1cc(C(=O)N2CCc3ncc(CN4CCCC4)n3CC2)no1.O=C(O)C(F)(F)F | -20% |
| Cc1ccc(CN2CCc3[nH]nc(C(=O)N(C)C)c3C2)o1.O=C(O)C(F)(F)F | 3.694% |
| Cc1nc2cc(C3CCN(Cc4ccccc4F)C3)nn2c(O)c1C (stereo not given) | 92.44% |
| Br.Cc1ccccc1OC1CCN(CC(=O)Nc2cnn(C)c2C)CC1 | 127.8% |
| CNC(=O)C1CCCN(C(=O)OC)C1 (stereo not given) | -23.89% |
| c1cnnc(N2CCCC(NCc3nnc(-c4ccco4)o3)C2)c1 (stereo not given) | 5.713% |
| CC(Oc1ccccc1C(F)(F)F)C(=O)NCCC(=O)N(C)C (stereo not given) | 4.179% |
| CNC(=O)N1CCc2cc(C(=O)N(C)C)c(NCC3CC3)nc2CC1.O=C(O)C(F)(F)F | 7.418% |
| CCOc1cncc(NCCc2nnc3ccccn23)n1 | -20.41% |
| Cc1cnn(C2CCCN(C(=O)c3c(C)oc4nc[nH]c(=O)c34)C2)c1 (stereo not given) | -0.5439% |

| SMILES | Percent Effect |
| --- | --- |
| Cc1nc(-c2noc3ccc(C(=O)NCCN4CCOCC4)cc23)cs1 | -14.65% |
| CC(C)n1cc(C(=O)NCCCn2ccnc2)c2n[nH]c(=O)c-2c1 | 123.9% |
| Cc1cccc2c1cnn2CCCNC(=O)CCCC(=O)O | -9.765% |
| CCc1c(C)nn(CCNC(=O)C2CCCN(C(=O)N(C)C)C2)c1C (stereo not given) | -3.279% |
| CN(CC1CC1)c1ccc2ccc(C(=O)NC3CCCCC3)cn12 | 118% |
| Cc1nccn1-c1ccc(=O)n(CCNC(=O)c2c(F)cccc2Cl)n1 | 122.2% |
| Cn1cnc(S(=O)(=O)NCCCN2CCOCC2)c1Cl | -0.729% |
| O=C(CS(=O)(=O)C1CCCC1)NC(c1ccc(F)cc1)C1CC1 (stereo not given) | 106.7% |
| CNC(=O)CSc1nc2c(cnn2Cc2ccc(F)cc2)c(=O)[nH]1 | -13.84% |
| CC(C)OCc1nn(C)c2c1CCN(CC1CC1)C2.O=C(O)C(F)(F)F | 103.7% |
| Cc1ccc(F)c(NC(=O)CCC(=O)N(C)Cc2cc(C3CC3)[nH]n2)c1 | -39.88% |
| Cc1ccoc1C(=O)N1CC[C@H]2OCC[C@@]2(COCc2ccncc2)C1 | -2.681% |
| COC(=O)CCC(=O)N1CCCC2(CCCN2Cc2cccc(F)c2)C1.O=C(O)C(F)(F)F (stereo not given) | 107.2% |
| CN(C)c1cnn(CC(=O)N2CCN(c3ccccc3)CC2)c(=O)c1 | 3.087% |
| CNC(=O)CCc1cc(C2CCNCC2)nc(C)n1.Cl.Cl | 115.3% |
| CN(Cc1nnc(C2CC2)o1)C1CCN(CCCc2cnn(C)c2)C1 (stereo not given) | 3.532% |
| CSC(C)(C)CNC(=O)NC1CCN(C)CC1 | -3.442% |
| CC(C)CN1CCc2[nH]cnc2C12CCN(C(=O)c1ccccn1)CC2 | 2.853% |
| CN(C)C(=O)COC[C@@]12CCC[C@@H]1CN(C1CCCC1)C2.O=C(O)C(F)(F)F | -10.47% |
| CC(C)NC(=O)NCc1ccccc1NS(=O)(=O)c1ccccc1 | 15.1% |
| Cc1ccc(N2CC[C@H]3O[C@@H](C(=O)NCc4ccco4)CC[C@H]32)nn1.O=C(O)C(F)(F)F | 17.63% |
| CSC(C)C(=O)N1CCCN(Cc2cscn2)CC1 (stereo not given) | -14.88% |
| O=C(Cc1ccccc1)N1CCOC(c2nc(-c3ncccn3)no2)C1 (stereo not given) | 104.4% |
